Results: ChEMBL document CHEMBL3988442, “University of Dundee, Small-Polar-MMV Screening Library” (2021)
In all, about 48,000 compounds went through this assay and about 13,000 (27%) showed an effect of 50% or more. This is one part of the list.

These molecules were tested on Wolbachia pipientis (assay: Anti-Wolbachia Cell-Based Screen). Settings: 5 µM.
Format: functional
Parameters: scale not given: in the data most compounds retested in dose-response had high values

SMILES	Percent Effect [%]
Nc1ncc(C(=O)N2CCCC(N)CC2)c(-c2ccccc2)n1 (stereo unspecified)	-5.532
O=C(C1CCOCC1)N1C[C@H]2CCC[C@@]2(COCc2ccccn2)C1	98.54
CC(C)N1[C@@H](C(=O)NCCN(C)C)C[C@H]2CN(c3ncccn3)C[C@H]21.O=C(O)C(F)(F)F.O=C(O)C(F)(F)F.O=C(O)C(F)(F)F	-8.926
O=S(=O)(CCCn1cncn1)Cc1ccc(F)cc1Cl	8.322
CCc1cnc(N2CCc3cc(C(=O)NC)c(N(C)C)nc3CC2)nc1.O=C(O)C(F)(F)F	91.47
NC(=O)C1CCCN(C(=O)c2cnc3c(cnn3C3CCCC3)c2)C1 (stereo unspecified)	-9.879
Cc1cc(NC(=O)CN2CCN(c3nccs3)C(C)C2)on1 (stereo unspecified)	108.7
CCSC(C)c1nc(-c2ccc(C)nn2)no1 (stereo unspecified)	3.709
O=C(c1n[nH]c(=O)c2ccccc12)N1CCCC1Cn1cccn1 (stereo unspecified)	110.2
Cn1c(N)nnc1SCc1cc(Br)ccc1Cl	-1.725
CC(C)CNC(=O)c1cn(C(C)C)cc2c(=O)[nH]nc1-2	135.5
CC(C)c1nn2c(-c3cnn(C)c3)nnc2s1	112.2
Cc1cnn(CC2CN(CC(=O)N(C)c3nccs3)CCO2)c1 (stereo unspecified)	4.22
O=S(=O)(NCC1(O)CCOCC1)c1ccccc1Br	8.924
CN(Cc1cc(Br)cn1C)C(=O)c1cccnc1	-11.61
CCC1CN(Cc2c(O)ccc3oc4c(c23)CCCC4)CCO1 (stereo unspecified)	-8.053
Cc1noc([C@H]2C[C@@H]3CCN(CC4CCOCC4)C[C@H]3O2)n1.O=C(O)C(F)(F)F	8.046
CC[C@@H]1N(Cc2nccs2)CCC[C@]12CCC(=O)N2CCOC.O=C(O)C(F)(F)F	100.4

SMILES	Percent Effect [%]
Cc1cnn(CC2CN(CC(=O)N(C)Cc3cccs3)CCO2)c1 (stereo unspecified)	-3.9
Cc1nsc(NC(=O)N2CCc3sccc3C2)n1	105.8
O=C(O)C1CCCN(c2nc3c(-c4ccccc4)csc3c(=O)[nH]2)C1 (stereo unspecified)	5.88
CC1CN(CC(=O)NCCc2ccncc2)Cc2ccccc2O1 (stereo unspecified)	-8.36
O=C1CC2(CCN(Cc3ccoc3)C2)CN1c1ccc2c(c1)OCO2 (stereo unspecified)	2.94
CC(=O)N1CC(=O)N(c2cccnc2)CC12CCN(Cc1nccs1)C2.O=C(O)C(F)(F)F.O=C(O)C(F)(F)F (stereo unspecified)	-2.554
CC(=O)N[C@@H]1CN(c2nc(CO)cs2)C[C@H]1c1ccc(C)o1	5.445
O=C(NCCCN1CCCC1)c1n[nH]c(=O)c2ccccc12	0.5839
O=C(c1cccnc1)N1CCOCC2(CCN(c3ncccn3)C2)C1 (stereo unspecified)	104.1
COCCCN1CC2(CCCCN2C(=O)C2CCCCC2)CC1=O (stereo unspecified)	-3.805
CC1CN(C(=O)NCCNc2cnccn2)CCO1 (stereo unspecified)	93.32
Cl.c1cnc2c(c1)cc(C1CCOCC1)n2CCN1CCOCC1	-3.513
COCC(C)(CCO)NC(=O)Nc1cccc(Br)c1C (stereo unspecified)	7.029
O=C(NCC1(N2CCOCC2)CCSC1)Nc1ccccn1 (stereo unspecified)	27.17
Cn1ccc(C(=O)NC2CCC23CCN(C(=O)c2ccncc2)CC3)c1.O=C(O)C(F)(F)F (stereo unspecified)	-9.033
CC(NC1(CNC(=O)CC2CCCC2)CCOCC1)c1ccccc1 (stereo unspecified)	-11.89
CCc1nc(CC(=O)N2CCOCC2c2ncon2)cs1 (stereo unspecified)	-4.331
O=C(N[C@@H]1CN(c2ncccn2)C[C@@H]2CCCO[C@@H]21)c1cnccn1.O=C(O)C(F)(F)F	-32.47
